The values below come from PubChem BioAssay (NCI).

Structures are written as SMILES. Compounds without any hit were thinned out: in the full panel of roughly 83,000, 20% have a hit.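 A percent growth of 40 corresponds to 60% growth inhibition; 0 means no net growth; -100 means all cells died. Active threshold: below 10.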 A number with no mark means an inactive call. Active and inactive are the calls of the source.

Among the test systems are DU-145 prostate; K-562 leukemia; MALME-3M melanoma; MDA-MB-231 breast; RXF 393 renal; SF-268 CNS; SF-295 CNS; SF-539 CNS; UACC-257 melanoma; M14 melanoma.
What all share (test): NCI-60 one-dose screen, 48 h (100 = growth as untreated, 0 = no growth, -100 = all killed)
Holding throughout (conditions): 10 µM unless noted

In the case of `COc1cc2nc(-c3ccc(C(F)(F)F)cc3)cc(OCCCN3CCCC3)c2cc1OC`, the growth was 41.7% in the assay with DU-145 prostate; 24.6% with K-562 leukemia; 51.2% in the assay on MALME-3M melanoma; 25.7% with MDA-MB-231 breast; 44.4% in the assay with RXF 393 renal; 45.5% in the assay with SF-268 CNS. In addition, the growth is -28.3% (active) in the assay with SF-295 CNS, 45.8% with SF-539 CNS, 22.7% with UACC-257 melanoma and -38.4% (active) with M14 melanoma.
On to `N#CC1=C(/N=C/c2ccccc2)Oc2c(ccc3ccccc23)C1c1ccc([N+](=O)[O-])cc1` (stereo not given), for which the growth with DU-145 prostate was 96%; with K-562 leukemia, 90.7%; in the assay on MALME-3M melanoma, 96.6%; in the assay on MDA-MB-231 breast it was 72.7%; in the assay with RXF 393 renal it was 98.2%; with SF-268 CNS it was 89.2%. Besides, the growth was 98.5% in the assay on SF-295 CNS, 95.1% with SF-539 CNS, 97.1% in the assay on UACC-257 melanoma and 102% with M14 melanoma.
Regarding `COc1ccc2[nH]c(=O)c(CN3CCN(c4nccc(-c5ccc(Cl)cc5)n4)CC3)cc2c1`, the growth with DU-145 prostate is 98.9%; with K-562 leukemia it was 70.4%; in the assay on MALME-3M melanoma, 92.9%; in the assay with MDA-MB-231 breast it was 85%; in the assay with RXF 393 renal, 90.3%; in the assay with SF-268 CNS, 90.5%. Besides, the growth with SF-295 CNS was 98.4%; in the assay with SF-539 CNS, 89.8%; with UACC-257 melanoma, 82.6%; with M14 melanoma, 102%.
Turning to `COc1ccc(NC(N)=NCCCOc2ccc(F)cc2)cc1`, the growth with DU-145 prostate is 48.5%; in the assay with K-562 leukemia, 91.5%; with MALME-3M melanoma, 96.6%; with MDA-MB-231 breast it was 93.8%; in the assay with RXF 393 renal it was 104%; with SF-268 CNS, 77.7%. For the same compound, the growth was 70.9% in the assay on SF-295 CNS, 71.7% in the assay on SF-539 CNS, 25.4% with UACC-257 melanoma and 69.1% in the assay on M14 melanoma.
`CCOC(=O)c1cc(C(=O)c2ccc(Br)cc2)n2ccc(/C=C/c3cc[n+](CC(=O)c4ccc(OC)cc4)cc3)cc12`: the growth is 87% in the assay with DU-145 prostate; 3.23% (active) in the assay on K-562 leukemia; 97.9% with MALME-3M melanoma; 71.6% in the assay on MDA-MB-231 breast; 94.4% with RXF 393 renal; 110% in the assay with SF-268 CNS. The growth in the assay with SF-295 CNS was 103%; with SF-539 CNS, 102%; with UACC-257 melanoma it was 100%; with M14 melanoma, 95.9%.
With `CCCCCC(=O)Oc1ccc(/C(=C(/C)Cc2ccc(OC)cc2)c2ccc(OCCCN(C)C)cc2)cc1`, the growth was 90.4% in the assay with DU-145 prostate; 6.07% (active) in the assay on K-562 leukemia; 74.9% in the assay on MALME-3M melanoma; 66.1% in the assay with MDA-MB-231 breast; 61.6% with RXF 393 renal; 70.1% in the assay with SF-268 CNS. Moreover, the growth is 32.4% with SF-295 CNS, 66.8% in the assay on SF-539 CNS, 75.9% with UACC-257 melanoma and 36.3% in the assay with M14 melanoma.
In the case of `C=C1C(=O)O[C@H]2[C@H]1CC/C(CNC(=O)C(C)c1ccc(CC(C)C)cc1)=C\CC[C@@]1(C)O[C@@H]21` (stereo not given in full), the growth is 16.4% in the assay with DU-145 prostate; -13.8% (active) with K-562 leukemia; -60.7% (active) in the assay on MALME-3M melanoma; -1.8% (active) in the assay with MDA-MB-231 breast; -64.4% (active) in the assay with RXF 393 renal; 43.9% in the assay on SF-268 CNS. For the same compound, the growth in the assay on SF-295 CNS was 75.9%; with SF-539 CNS, -74.8% (active); in the assay on UACC-257 melanoma it was -11.4% (active); in the assay on M14 melanoma it was -74.3% (active).
Take `Nc1n[nH]c2cccc(C#Cc3cccc(C(=O)Nc4cccc(C(F)(F)F)c4)c3)c12`: the growth in the assay on DU-145 prostate was 74.9%; with K-562 leukemia it was 8.36% (active); in the assay on MALME-3M melanoma, 10.4%; in the assay with MDA-MB-231 breast, 53.6%; in the assay on RXF 393 renal it was 65.9%; with SF-268 CNS it was 56.4%. The growth was 81.6% in the assay with SF-295 CNS, 39% with SF-539 CNS, 73.2% with UACC-257 melanoma and 39.2% with M14 melanoma.
For the compound `O=C(NCCc1ccccc1)Nc1ccc2cc3ccc(NC(=O)NCCc4ccccc4)cc3nc2c1`, the growth was 29.2% in the assay on DU-145 prostate; 1.41% (active) in the assay with K-562 leukemia; -13.8% (active) with MALME-3M melanoma; -17.5% (active) in the assay with MDA-MB-231 breast; -21.5% (active) with RXF 393 renal; -54.2% (active) with SF-268 CNS. Also, the growth in the assay on SF-295 CNS was 0.203% (active); in the assay with SF-539 CNS, -61.7% (active); with UACC-257 melanoma it was 85.6%; with M14 melanoma, 33.8%.
As to `CCCCCCNC(=O)Oc1ccc(/C(=C(\C)c2ccccc2)c2ccc(OCCN3CCCCC3)cc2)cc1`, the growth in the assay on DU-145 prostate is 82.8%; with K-562 leukemia, 4.69% (active); in the assay with MALME-3M melanoma, 34.2%; in the assay on MDA-MB-231 breast it was 78.1%; with RXF 393 renal, 47.6%; in the assay on SF-268 CNS, 68.3%. Also, the growth in the assay with SF-295 CNS is 35.4%; in the assay on SF-539 CNS, 23.3%; in the assay on UACC-257 melanoma it was -0.337% (active); with M14 melanoma, -22.9% (active).
Turning to `N#Cc1cc(-c2nc3ccccc3s2)c(=O)n(NS(=O)(=O)c2ccccc2)c1N`, the growth in the assay with DU-145 prostate is 116%; in the assay with K-562 leukemia, 104%; in the assay on MALME-3M melanoma, 112%; with MDA-MB-231 breast it was 91%; in the assay with RXF 393 renal, 113%; with SF-268 CNS, 97.4%. In addition, the growth in the assay on SF-295 CNS is 111%; with SF-539 CNS, 100%; in the assay with UACC-257 melanoma, 111%; in the assay on M14 melanoma it was 107%.
With `COc1cc(NC(C)CCCNC(=O)CCC(=O)NCCCNCCCCCCCCNCCCNC(=O)CCC(=O)NCCCC(C)Nc2cc(OC)cc3cccnc23)c2ncccc2c1` (stereo not given), the growth in the assay on DU-145 prostate is 66.7%; in the assay with K-562 leukemia, 45.1%; in the assay with MALME-3M melanoma it was 40.2%; in the assay on MDA-MB-231 breast, 44%; with RXF 393 renal it was 67.9%; with SF-268 CNS, 52.2%. The growth in the assay on SF-295 CNS was 85.5%; with SF-539 CNS it was 69%; in the assay with UACC-257 melanoma, 36.3%; in the assay on M14 melanoma, 84.4%.
`CCOC(=O)C1=C(C)NC(SCc2cc(=O)oc3ccc(F)cc23)=N[C@@H]1c1cccc2ccccc12`: the growth with DU-145 prostate is 98.5%; in the assay on K-562 leukemia, 79.7%; in the assay on MALME-3M melanoma, 112%; in the assay with MDA-MB-231 breast it was 77.7%; in the assay with RXF 393 renal, 117%; in the assay on SF-268 CNS, 94.3%. Moreover, the growth in the assay with SF-295 CNS was 97.9%; in the assay with SF-539 CNS it was 114%; in the assay on UACC-257 melanoma, 109%; with M14 melanoma, 102%.
